Some of the results follow. How many sequences the whole screen found active is unknown.
Target: furin, P09958
Assay: furin cleavage Z-score vs untreated control; higher = more cleavage, active = 3.5 or more, inactive = 1 or less, 8 variable residues between constant flanks
Method: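 Multiplexed peptide-cDNA fusion cleavage assay. 8-mer variable peptides flanked by constant Cys-Ala (N-term) and Ala-Gly-Asn-Ala-Ser-Ala-Ser-Ala (C-term) and conjugated to a cDNA oligonucleotide were bead-immobilised via the N-terminus. They were treated with purified furin at a 1:10 enzyme:substrate ratio in 50 mM HEPES pH 7.5, 1 mM CaCl2, 100 mM NaCl for 7.5, 15 or 30 min. Released cDNA was counted by next-generation sequencing, and log counts versus no-furin controls were lowess-adjusted and converted to robust Z-scores.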

Sequence of furin, P09958 (P09958 whole entry): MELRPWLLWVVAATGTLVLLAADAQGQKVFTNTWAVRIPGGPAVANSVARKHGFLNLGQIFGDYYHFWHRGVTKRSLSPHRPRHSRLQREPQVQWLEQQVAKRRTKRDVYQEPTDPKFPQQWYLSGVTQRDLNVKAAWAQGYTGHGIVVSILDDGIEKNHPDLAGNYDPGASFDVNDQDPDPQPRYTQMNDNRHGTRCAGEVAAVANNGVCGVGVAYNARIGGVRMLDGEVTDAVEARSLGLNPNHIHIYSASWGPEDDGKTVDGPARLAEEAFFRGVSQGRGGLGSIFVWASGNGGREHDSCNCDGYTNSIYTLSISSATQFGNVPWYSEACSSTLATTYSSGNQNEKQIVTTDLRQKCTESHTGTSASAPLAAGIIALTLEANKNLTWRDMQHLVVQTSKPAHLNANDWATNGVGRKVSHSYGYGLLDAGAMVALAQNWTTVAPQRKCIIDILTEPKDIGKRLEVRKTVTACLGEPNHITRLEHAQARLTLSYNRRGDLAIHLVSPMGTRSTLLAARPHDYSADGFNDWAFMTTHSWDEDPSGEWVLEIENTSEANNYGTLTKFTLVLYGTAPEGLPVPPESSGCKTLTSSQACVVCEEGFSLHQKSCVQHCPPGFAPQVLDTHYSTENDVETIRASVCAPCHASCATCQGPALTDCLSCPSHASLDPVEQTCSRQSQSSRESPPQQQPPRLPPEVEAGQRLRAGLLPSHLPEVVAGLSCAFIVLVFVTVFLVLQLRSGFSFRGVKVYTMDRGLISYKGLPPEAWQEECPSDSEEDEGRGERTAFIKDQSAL

| Sequence | furin cleavage Z-score (7.5 min) | furin cleavage Z-score (15 min) | furin cleavage Z-score (30 min) |
| --- | --- | --- | --- |
| CAYINRKKKVAGNASASA [FS-633] | -0.8 (inactive) | -0.697 (inactive) | -0.973 (inactive) |
| CATTPCSHSWAGNASASA [HC1895] | -0.676 (inactive) | 1.01 | -1.05 (inactive) |
| CASIYPGHITAGNASASA [HC314] | -1.99 (inactive) | -1.12 (inactive) | 0.0447 (inactive) |
| CALTSMLTDPAGNASASA [HC1246] | -0.19 (inactive) | -0.57 (inactive) | -0.448 (inactive) |
| CAHTPCSGSWAGNASASA [HC1835] | -0.934 (inactive) | -0.656 (inactive) | -1.49 (inactive) |
| CAAQAPPPSWAGNASASA [HC959] | -0.328 (inactive) | 0.141 (inactive) | -1.2 (inactive) |
| CAANHVVKRDAGNASASA [FS-642] | 8.87 (active) | 11.8 (active) | 8.5 (active) |
| CAGQSWVKRDAGNASASA [FS-331] | 1.45 | 0.512 (inactive) | 1.11 |
| CAINKRVKRDAGNASASA [FS-253] | 7.21 (active) | 5.79 (active) | 4.98 (active) |
| CATHINSVWKAGNASASA [HC1429] | -0.832 (inactive) | -2.14 (inactive) | -0.179 (inactive) |
| CAEVPTSTWVAGNASASA [HC2199] | 0.334 (inactive) | -2.59 (inactive) | -0.0938 (inactive) |
| CATQPCSGSWAGNASASA [HC1862] | 0.195 (inactive) | -1.61 (inactive) | 0.946 (inactive) |
| CAEVPCHLPSAGNASASA [HC2365] | 0.888 (inactive) | 0.887 (inactive) | 2.28 |
| CAGCVPCVREAGNASASA [HC273] | 0.467 (inactive) | 0.158 (inactive) | 1.81 |
| CAGQKRSRSRAGNASASA [FS-2862] | 0.426 (inactive) | -2.34 (inactive) | 0.754 (inactive) |
| CAGSNRKVREAGNASASA [FS-435] | 10.8 (active) | 11.2 (active) | 7.92 (active) |
| CAPESRKRREAGNASASA [FS-368] | 13.9 (active) | 14.4 (active) | 11.3 (active) |
| CAPVVFSQMEAGNASASA [HC647] | 1.38 | 1.32 | 0.561 (inactive) |
| CAGSKRSRREAGNASASA [FS-1207] | 11.5 (active) | 11.8 (active) | 7.54 (active) |
| CAPQSRGRREAGNASASA [FS-476] | 13.1 (active) | 13.2 (active) | 8.24 (active) |
| CAGSMRANRIAGNASASA [FS-1128] | -0.706 (inactive) | 0.0659 (inactive) | 0.059 (inactive) |
| CAPVLRGQAGAGNASASA [FS-3180] | -0.625 (inactive) | 0.202 (inactive) | -0.205 (inactive) |
| CAGSGPDQRPAGNASASA [HC399] | -0.948 (inactive) | 0.971 (inactive) | -0.827 (inactive) |

— the supplement of paper PMC3545927
